Shown are actives, neighbours in structure and some others; about 8.9% of the full set was active somewhere.
D3 antag: blocks the human D3 dopamine receptor | P35462 | D3R cells, DiscoveRx beta-arrestin luminescence, antagonist mode; active compounds read low | max response, negative = inhibition, % | 360,000 tested, 2.5% active; in the data active = max response below about -50%; inconclusive = no clear call, values can overlap the other calls; note: % is set by controls: 0 for no effect and ±100 for the full control effect
Target sequence (P35462 whole entry, looked up): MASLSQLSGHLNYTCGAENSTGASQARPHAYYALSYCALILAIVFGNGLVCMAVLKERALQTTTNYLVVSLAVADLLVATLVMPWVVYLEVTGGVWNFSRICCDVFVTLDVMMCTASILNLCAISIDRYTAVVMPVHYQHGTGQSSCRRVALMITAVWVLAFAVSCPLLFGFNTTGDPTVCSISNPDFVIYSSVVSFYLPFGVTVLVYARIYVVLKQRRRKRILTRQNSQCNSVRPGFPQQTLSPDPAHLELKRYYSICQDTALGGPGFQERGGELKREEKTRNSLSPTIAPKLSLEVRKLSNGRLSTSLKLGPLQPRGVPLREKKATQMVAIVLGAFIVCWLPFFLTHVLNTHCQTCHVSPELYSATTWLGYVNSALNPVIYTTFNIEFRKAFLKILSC
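Cells plated overnight at 1500 cells/well, then exposed to library compounds with dopamine controls for 90 minutes at 37 degrees C. DiscoveRx reagent added for 30–60 minutes at room temperature; luminescence read, quantitative HTS format.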
KB-3-1 cytotox: KB-3-1 parental cell cytotoxicity. KB-3-1 viability, CellTiter-Glo ATP luminescence, 72 h. Potency, µM (series often up to 46.1 µM), hits mostly cytotoxic. 400,000 tested, 1.4% active. AID 1347075; note: potency is the fitted concentration of half-maximal effect; % is set by controls: 0 for no effect and ±100 for the full control effect; nearly all actives have a fitted effect of over 60% in size
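Cells are dispensed, compounds pinned in, plates held at 37 °C for 72 h, then CellTiter-Glo is added and luminescence read after 10 minutes. Cell line: parental KB-3-1 in phenol-red-free DMEM, 10% FBS.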
KB-V1 MDR tox: KB-V1 MDR subline cytotoxicity. KB-V1 MDR cells viability, CellTiter-Glo, 72 h. Potency, µM (series often up to 46.1 µM), hits mostly cytotoxic. 400,000 tested, 3.4% active. AID 1347076; note: potency is the fitted concentration of half-maximal effect; % is set by controls: 0 for no effect and ±100 for the full control effect; nearly all actives have a fitted effect of over 60% in size
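Drug-selected KB-V1 cells, grown in DMEM lacking phenol red with 10% FBS, receive compound titrations; after three days at 37 degrees C, surviving cell ATP is quantified by CellTiter-Glo luminescence and responses normalized and curve-fitted.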
MCF10A rerep: induces DNA re-replication in MCF 10a normal breast cells; MCF 10A DNA re-replication, Hoechst nuclear intensity, 48 h; 350,000 tested, 2.9% active; Potency, µM (series often up to 46.1 µM), for the others: top-dose activity, positive = re-replication, actives largely listed as activators; note: potency is the fitted concentration of half-maximal effect; % of control where 0% means no effect; nearly all actives have a fitted effect of over 50% in size
DRD3 agonist: agonists of human D3 dopamine receptor; 410,000 tested, 0.58% active; AID 652048; D3R DiscoveRx beta-arrestin cells, luminescence, 90 min; P35462; max activation, %; in the data active = max activation above about 30%; note: 0% is about no effect
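Cells at 1500/well, incubated overnight, then treated with pinned compounds (dopamine as control) for 90 min at 37 degrees C. DiscoveRx reagent added for 30 - 60 minutes at room temperature; luminescence read.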
SW480 rereplic: inducers of DNA re-replication in SW480 colon cancer cells | AID 624297 | SW480 DNA re-replication, Hoechst DNA content imaging, 48 h | Potency, µM (series often up to 46.1 µM), for inactives: at the highest dose re-replication activation, hits mostly activators | 340,000 tested, 1.8% active; note: potency is the fitted concentration of half-maximal effect; % of control where 0% means no effect; nearly all actives have a fitted effect of over 55% in size
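250 cells/well; 23 nL cpd via pin tool; 48 hr, 37 C, 5% CO2; Hoechst 40 min; imager read of total nuclear intensity, ex 405/em 500-530 nm.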
Numbers without * were called inactive; i = inactive; ? = inconclusive; · = not tested or not shown; ! = not active in a repeat; [ ] = dose if it differs, or a comment. Unless noted, calls come from the whole dose curve; as a rule, active = well fitted curve in the direction sought with a large enough effect; inconclusive = small, poorly fitted or top-dose-only effect, or another doubt; inactive = no such curve, though single readings can be large; an effect the other way counts as inactive or inconclusive.

SMILES | D3 antag | KB-3-1 cytotox | KB-V1 MDR tox | MCF10A rerep | DRD3 agonist | SW480 rereplic
O=C1c2[nH]nc(-c3ccccc3O)c2C(c2cccc(Br)c2)N1Cc1ccncc1 (stereo not drawn) | · | 2.6µM* | ? | · | -6 | ·
COc1ccc(/C=C/C(=O)Nc2nc(-c3cccs3)ns2)cc1OC | · | · | · | · | 36* | ·
O=C(NC1CCCC1)C(c1ccc(F)cc1)N1CCC(O)(c2ccc(Cl)cc2)CC1 (stereo not drawn) | -93* | i | ? | · | -15 | ·
CCCCOc1ccc(C(=O)NCCc2sc(-c3cccc(F)c3)nc2C)cc1 | · | i | ? | · | 11 | ·
CC1CCCCN1CCCNC(=O)c1nn(C)c2c1CSc1ccccc1-2 (stereo not drawn) | ? | i | i | -12% | -25 | -19%
CNCCCNC(=O)c1ccc(/C=N/O)nc1 | 1 | i | i | 1% | -3 | 15%
O=C(CCn1c(=O)oc2ccccc21)NCCCN1CCN(c2ccc(F)cc2)CC1 | -52* | i | i | 0% | 1 | -9%
COc1cccc(/C=N/Nc2nccnc2Cl)c1O | -2 | ? | i | 5.8µM* | -1 | 0.26µM*
Cc1cccc(C)c1NC(=O)c1cc2c(=O)c3ccccc3oc2nc1C(F)(F)F | 10 | i | 2.1µM* | 0% | 27 | 17%
O=C(c1ccc2c3n(nc2c1)-c1ccccc1CO3)N1CCOCC1 | -1 | 7.3µM* | ? | 16% | 1 | -2%
Cc1cccc(S(=O)(=O)c2c(N)n(Cc3ccco3)c3nc4ccccc4nc23)c1 | -7 | ? | 18µM* | ? | -1 | 18%
CCN1CCN(CC(=O)Nc2nc3ccccc3s2)CC1 | 7 | i | i | -4% | -2 | -3%
O=C(O)CSc1ncccc1C(=O)O | 1 | i | i | 9.2µM* | 1 | 6%
Cc1cccc(C=CC(=O)c2ccccc2)c1 | ? | ? | i | ? | -12 | ?
CCCSCCCNC(=O)C1CCCN(c2nn3cc(-c4ccc(OC)cc4)nc3s2)C1 (stereo not drawn) | · | i | i | · | 1 | ·
O=C(CCSCc1ccccc1Cl)N1CCN(c2ccc(F)cc2)CC1 | · | · | · | · | 2 | ·
O=[N+]([O-])c1ccccc1-c1ccc(C(=S)N2CCCCC2)o1 | -9 | i | i | 19% | -1 | -10%
CN(C)S(=O)(=O)Nc1ccc(-c2cn3ccsc3n2)cc1 | · | i | ? | · | 3 | ·
COc1ccc(/C=C(/C(=O)c2cccs2)N2C=CC=CC2=C(C#N)C#N)cc1 | -81* | i | i | ? | -10 | ?
COc1ccc(C2Nc3ccccc3C(=O)N2Cc2ccco2)cc1OC (stereo not drawn) | · | ? | i | · | · | ·
Cc1csc(SCC(=O)NC2CCS(=O)(=O)C2)n1 (stereo not drawn) | -6 | i | i | 0% | 30* | -2%
Cc1cc(CN(C)C(=O)c2cc(COc3ccc(F)cc3Cl)on2)n[nH]1 | ? | i | 21µM* | -1% | 5 | 1%
Cc1ccc(SCCOCCN2CCOCC2)cc1 | -27 | i | i | ? | -10 | 0%
CCn1ncc(C2C(C(=O)Nc3ccc(C)cn3)=C(C)NC3=C2C(=O)CCC3)c1C (stereo not drawn) | -15 | i | ? | 6% | 16 | 0%
CCOC(=O)c1cc(S(=O)(=O)N2CCN(c3ccccc3F)CC2)[nH]n1 | · | i | i | · | -15 | ·
SMILES | D3 antag | KB-3-1 cytotox | KB-V1 MDR tox | MCF10A rerep | DRD3 agonist | SW480 rereplic
CCOc1ccc(NC(=O)CSc2nc3nc(C)c(Cc4ccccc4)c(C)n3n2)cc1 | · | · | · | · | 12 | ·
COc1ccc(N(C)C(=O)CCC(=O)Nc2ccc3nc(N4CCOCC4)cc(C)c3c2)c(OC)c1 | -6 | ? | 16µM* | ? | 35* | 9%
COCC(=O)Nc1ccc(N2CCOCC2)c(S(=O)(=O)Nc2ccc(OC)cc2)c1 | 5 | ? | ? | ? | 1 | ?
CC(C(=O)Nc1cccnc1)N1C(=O)c2ccccc2C1=O (stereo not drawn) | 20 | i | i | -2% | -2 | 1%
CSCCC(c1nnnn1C1CCCC1)N1CCN(C/C=C/c2ccccc2)CC1 (stereo not drawn) | -78* | i | i | · | -18 | ·
CCOC(=O)C1=C(COC(=O)/C=C/c2ccc(OC)c(OC)c2)NC(=O)NC1C (stereo not drawn) | 25 | i | i | 0% | -5 | 3%
COc1ccc(-c2cc(C(=O)N3CCN(C(c4ccccc4)c4ccccc4)CC3)no2)cc1 | -19 | ? | 21µM* | ? | 4 | 1%
CCC(=O)N1CCc2cc(CNS(=O)(=O)c3ccccc3F)ccc21 | · | · | · | · | -2 | ·
CNc1oc(-c2ccccc2Cl)nc1C#N | 23 | ? | 21µM* | 3% | -7 | -5%
CCN1CCN(c2cc(C)c3cc(NC(=S)NCCCOC)ccc3n2)CC1 | -13 | i | ? | ? | -4 | -15%
COc1ccc(C(=O)Nc2cc3c(cc2N2CCCCC2)n(C)c(=O)n3C)cc1OC | 24 | i | i | ? | 32* | -39%
O=C(c1noc2c1CCCCC2)N1CCN(c2cccc(Cl)c2)CC1 | · | · | · | · | -7 | ·
Cc1cc(-c2ccc(S(=O)(=O)N(C)c3ccc(C)c(C)c3)s2)on1 | ? | 13µM* | 7.3µM* | 10µM* | -1 | ?
O=C(OCC(O)CO)c1ccccc1Nc1ccnc2cc(Cl)ccc12 (stereo not drawn) | 49 | i | ? | -40% | 46*! | -60%
COCCNCCCOc1ccc(C)cc1Br | -51* | i | i | 2% | -1 | 15%
CCn1c(SCC(=O)Nc2cccc(S(=O)(=O)N(C)c3ccccc3)c2)nnc1C1CC1 | -13 | i | 21µM* | 12% | -3 | 3%
N#CC(C#N)=C1C=CC=CN1/C(=C\c1ccco1)C(=O)c1ccc(Br)cc1 | -99* | ? | i | 3.3µM* | -11 | 4.6µM*
O=C(C1CCN(Cc2cc(Cl)ccc2O)CC1)N1CCN(Cc2ccccc2)CC1 | ? | ? | 10µM* | 13% | -14 | 11%
NC(=O)CCN1CCN(CCOC2Cc3cc(Cl)ccc3Sc3ccccc32)CC1 (stereo not drawn) | -86* | i | ? | ? | -6 | ?
COc1cc2c(cc1OC)[C@@H](c1ccccc1)CN(C)CC2 | · | · | · | · | -12 | ·
COc1cc(C2CC(=O)C3=C(C2)Nc2ncnn2C3c2cccs2)cc(OC)c1OC (stereo not drawn) | 4 | i | i | 6% | 1 | -20%
CCOC(=O)c1c(C)oc2ncnc(N3CCN(c4ccccc4OC)CC3)c12 | · | i | i | · | 8 | ·
COc1ccc(S(=O)Cc2ccc(C(=O)N3CCN(c4cccc(C)c4C)CC3)o2)cc1 (stereo not drawn) | 89 | ? | ? | 18% | 45*! | ?
